Among the data in PubChem BioAssay are composite z-score and z-score values, retold here.

Test [1] relates to Plasmodium falciparum Sir2 (PF13_0152, Sir2A). Kind of test: Plasmodium falciparum Sir2A binding compounds – biochemical, small-molecule microarray, 635 nm fluorescence, primary screen (AID 1098).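 Also: score merges spot fluorescence intensity with its signal-to-noise ratio.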 To be noted: fluorescence 635 nm, higher = more signal.
The nature of test [2]: probe aDKK1 binding to arrayed compounds – biochemical, biotinylated probe, 635/667 nm fluorescence, primary screen (AID 1099).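 Also: score merges 667nm spot fluorescence with signal to noise across triplicate slides.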 To be noted: small-molecule microarray, higher = more signal.
A short description of test [3]: probe aCHRDL2 binding to arrayed compounds – biochemical, biotinylated probe, 635/667 nm fluorescence, primary screen (AID 1100). Conditions: small-molecule microarray, higher = more signal.
The nature of test [4]: change in splice reporter luminescence, either direction, cell-based, HEK293, spliceosome inhibition project, primary screen (AID 1101).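 Also: HEK293 cells carrying a splicing-competent luciferase reporter gene; test concentration not given here.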 Conditions: HEK293 splicing luciferase reporter, 24 h, higher = more signal, called active from +8 up or from −8 down. (In a reporter assay the amount or activity of a reporter protein is the signal.)
Test [5] concerns the target Fibroblast growth factor 10 (Homo sapiens) (UniProt O15520). The test can be described thus: compounds binding fibroblast growth factor 10 – biochemical, small-molecule microarray, 635 nm fluorescence, primary screen (AID 1102). To be noted: FGF10 binding, fluorescence 635 nm, higher = more signal.
For test [6], the system named is glycogen synthase kinase-3 (GSK3A per assay name; protocol says GSK3B). Kind of test: compounds binding glycogen synthase kinase-3 – biochemical, small-molecule microarray, 635 nm fluorescence, GSK3A, primary screen (AID 1103). Also: the record names both GSK3A and GSK3B. To be noted: fluorescence 635 nm, higher = more signal.
For test [7], the target named is Epidermal growth factor receptor (Homo sapiens) (UniProt P00533). The test can be described thus: compounds binding epidermal growth factor receptor – biochemical, small-molecule microarray, 635 nm fluorescence, primary screen (AID 1104).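 Also: score merges 667 nm emission intensity with spot signal to noise over triplicate slides.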 To be noted: EGFR binding, higher = more signal.
Sequence of Epidermal growth factor receptor (Homo sapiens) (P00533 whole entry, looked up): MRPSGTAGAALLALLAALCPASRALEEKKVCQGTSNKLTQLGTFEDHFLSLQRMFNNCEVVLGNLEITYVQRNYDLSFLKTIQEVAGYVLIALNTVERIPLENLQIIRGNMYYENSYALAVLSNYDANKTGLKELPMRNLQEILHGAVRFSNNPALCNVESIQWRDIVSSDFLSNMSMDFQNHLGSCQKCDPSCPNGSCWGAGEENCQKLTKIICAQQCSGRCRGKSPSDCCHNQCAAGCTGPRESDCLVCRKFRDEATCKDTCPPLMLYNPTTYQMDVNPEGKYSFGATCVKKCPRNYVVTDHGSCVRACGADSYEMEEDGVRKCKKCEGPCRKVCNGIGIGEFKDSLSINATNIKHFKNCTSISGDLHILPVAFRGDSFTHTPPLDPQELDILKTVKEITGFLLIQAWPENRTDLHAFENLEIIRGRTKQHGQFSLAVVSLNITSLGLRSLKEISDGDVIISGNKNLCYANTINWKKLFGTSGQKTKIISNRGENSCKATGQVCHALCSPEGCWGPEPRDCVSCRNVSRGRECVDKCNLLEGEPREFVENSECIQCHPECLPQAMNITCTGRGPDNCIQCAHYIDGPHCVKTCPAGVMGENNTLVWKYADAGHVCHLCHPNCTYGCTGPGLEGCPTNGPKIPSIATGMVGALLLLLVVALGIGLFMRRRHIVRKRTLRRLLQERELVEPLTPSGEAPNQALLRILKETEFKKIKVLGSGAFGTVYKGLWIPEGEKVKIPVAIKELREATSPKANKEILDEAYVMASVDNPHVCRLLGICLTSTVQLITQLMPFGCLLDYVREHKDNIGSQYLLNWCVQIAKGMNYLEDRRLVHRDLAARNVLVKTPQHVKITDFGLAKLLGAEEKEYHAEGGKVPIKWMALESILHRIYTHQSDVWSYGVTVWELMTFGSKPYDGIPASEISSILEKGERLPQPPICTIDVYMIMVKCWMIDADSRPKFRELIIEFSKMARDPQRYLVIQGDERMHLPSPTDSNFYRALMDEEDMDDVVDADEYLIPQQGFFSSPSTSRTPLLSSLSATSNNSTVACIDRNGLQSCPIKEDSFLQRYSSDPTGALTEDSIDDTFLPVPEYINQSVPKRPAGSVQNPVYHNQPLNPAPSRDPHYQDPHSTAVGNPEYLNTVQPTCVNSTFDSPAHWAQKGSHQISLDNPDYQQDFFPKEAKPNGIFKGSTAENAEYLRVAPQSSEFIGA
Test [8] concerns the target Follistatin-related protein 3 (Homo sapiens) (UniProt O95633). Kind of test: compounds binding follistatin-related protein 3 – biochemical, small-molecule microarray, 635 nm fluorescence, primary screen (AID 1105).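 Also: score merges emission near 667 nm and signal to noise per printed spot across three slides.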 Conditions: FSTL3 binding, higher = more signal.
In test [9] the target is Dickkopf-related protein 1 (Homo sapiens) (UniProt O94907). Kind of test: small molecules binding DKK1 protein – biochemical, small-molecule microarray, 635 nm fluorescence scan, primary screen (AID 1106).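 Also: score merges emission near 667 nm with signal to noise over three replicate slides.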 To be noted: higher = more signal.
Sequence of Dickkopf-related protein 1 (Homo sapiens) (O94907 whole entry, looked up): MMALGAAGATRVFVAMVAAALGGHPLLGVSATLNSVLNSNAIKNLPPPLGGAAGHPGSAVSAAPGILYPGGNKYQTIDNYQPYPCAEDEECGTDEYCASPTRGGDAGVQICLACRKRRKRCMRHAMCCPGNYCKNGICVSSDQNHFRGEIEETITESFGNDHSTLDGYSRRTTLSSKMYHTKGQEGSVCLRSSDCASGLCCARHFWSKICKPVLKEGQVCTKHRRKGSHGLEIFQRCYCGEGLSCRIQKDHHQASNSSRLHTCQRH
Test [10] deals with Inhibin beta A chain (activin A). The test can be described thus: small molecules binding activin A – biochemical, small-molecule microarray, 635 nm fluorescence scan, primary screen (AID 1107).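 Also: mouse activin A protein probed at 4.33 µg/mL on printed slides; score merges bound-protein fluorescence near 667 nm with spot signal-to-noise.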 Conditions: INHBA, higher = more signal.
The subject of test [11] is Human papillomavirus type 1a protein E7 (residues 44-93). The test can be described thus: small molecules binding HPV E7 44-93 – biochemical, small-molecule microarray, residues 44-93, 635 nm fluorescence, primary screen (AID 1108).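 Also: E7 fragment applied at 1 µg/mL in TBST for 1 h at 4 C; score combines spot fluorescence with its signal to noise ratio.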 Conditions: fluorescence 635 nm, higher = more signal.
A short description of test [12]: hepatitis C replication reporter changes, two-sided – Huh7 cells, luciferase reporter, HCV replication inhibitor project, primary screen (AID 1109).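 Also: huh7 hepatoma cells harbouring a luciferase neomycin HCV replicon reporter; luciferase luminescence as measure of HCV replicon replication; test concentration not given here.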 Conditions: Huh7 HCV replicon luciferase reporter, 48 h; higher = more signal.
Test [13] concerns the target Left-right determination factor 2 (Homo sapiens) (UniProt O00292). Kind of test: small molecules binding LEFTY2 protein – biochemical, small-molecule microarray, 635 nm fluorescence scan, primary screen (AID 1110). Conditions: higher = more signal.
For test [14], the target named is Calmodulin-1 (Homo sapiens) (UniProt P0DP23). Kind of test: small molecules binding calmodulin-1 with EGTA – biochemical, small-molecule microarray, Cy5-labelled CALM1, profiling panel (AID 1111).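 Also: labelled calmodulin applied in Tris saline Tween buffer holding calcium plus EGTA and DTT.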 Conditions: Cy5-CALM1 binding fluorescence, higher = more signal.
For test [15] the target is unchanged. The test can be described thus: small molecules binding Ca-loaded calmodulin-1 – biochemical, small-molecule microarray, Cy5-labelled CALM1, plus calcium, artefact control for SMM control-protein annotation, profiling panel (AID 1112).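 Also: score merges spot fluorescence with signal to noise from triplicate slides.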 To be noted: Cy5-CALM1 binding fluorescence, higher = more signal.
Test [16] can be described thus: probe aWnt5a binding to arrayed compounds – biochemical, biotinylated probe, 635/667 nm fluorescence, primary screen (AID 1113).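 Also: score merges 667 nm fluorescence intensity with signal-to-noise per printed feature.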 Conditions: small-molecule microarray, higher = more signal.
Test [17] can be described thus: probe aShh binding to arrayed compounds – biochemical, biotinylated probe, 635/667 nm fluorescence, primary screen (AID 1114).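 Also: probe is biotin-labelled aShh protein from a stem cell growth factor screen; measures binding of labelled protein to compounds printed on the slide; score merges feature fluorescence at 667 nm with signal-to-noise.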 Conditions: small-molecule microarray, higher = more signal.
Test [18] in a line: probe aNog binding to arrayed compounds – biochemical, biotinylated probe, 635/667 nm fluorescence, primary screen (AID 1115).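 Also: probe is biotinylated aNog protein used at 0.15 µg/mL for 1 h at 4 C; z-score combines 667 nm fluorescence of each spot with its signal to noise.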 Conditions: small-molecule microarray, higher = more signal.
In test [19] the target is Torsin-1A-interacting protein 1 (Homo sapiens) (UniProt Q5JTV8). Kind of test: compound microarray binding of lysate hLAP1 – cell lysate, small-molecule microarray, COS7 lysate, 635/667 nm fluorescence, primary screen (AID 1116). Conditions: 635 nm fluorescence, higher = more signal.
Sequence of Torsin-1A-interacting protein 1 (Homo sapiens) (Q5JTV8 whole entry, looked up): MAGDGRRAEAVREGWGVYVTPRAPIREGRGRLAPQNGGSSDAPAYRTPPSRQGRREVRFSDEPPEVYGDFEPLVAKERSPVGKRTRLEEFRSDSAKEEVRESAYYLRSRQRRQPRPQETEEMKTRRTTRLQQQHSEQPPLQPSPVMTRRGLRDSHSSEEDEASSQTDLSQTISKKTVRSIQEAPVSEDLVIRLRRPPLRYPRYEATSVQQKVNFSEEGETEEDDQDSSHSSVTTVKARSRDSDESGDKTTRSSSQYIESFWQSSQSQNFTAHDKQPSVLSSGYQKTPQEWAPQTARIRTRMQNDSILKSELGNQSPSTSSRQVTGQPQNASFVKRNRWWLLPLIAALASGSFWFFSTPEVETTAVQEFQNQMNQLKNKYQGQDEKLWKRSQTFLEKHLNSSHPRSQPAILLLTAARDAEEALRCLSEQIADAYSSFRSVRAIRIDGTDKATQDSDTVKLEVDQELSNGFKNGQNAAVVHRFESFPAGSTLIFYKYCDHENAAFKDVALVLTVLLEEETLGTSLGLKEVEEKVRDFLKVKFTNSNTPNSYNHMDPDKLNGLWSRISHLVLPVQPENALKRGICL
Test [20] has as its target Alpha-bungarotoxin (Bungarus multicinctus) (UniProt P60615). The test can be described thus: compounds binding labelled alpha-BTX control protein – biochemical, small-molecule microarray, Alexa647 label, 635/667 nm fluorescence, artefact control for SMM control protein annotation, profiling panel (AID 1117). To be noted: alpha-BTX-A647 binding fluorescence, higher = more signal.

The source made the active and inactive calls.

Sequence of Fibroblast growth factor 10 (Homo sapiens) (O15520 whole entry, looked up): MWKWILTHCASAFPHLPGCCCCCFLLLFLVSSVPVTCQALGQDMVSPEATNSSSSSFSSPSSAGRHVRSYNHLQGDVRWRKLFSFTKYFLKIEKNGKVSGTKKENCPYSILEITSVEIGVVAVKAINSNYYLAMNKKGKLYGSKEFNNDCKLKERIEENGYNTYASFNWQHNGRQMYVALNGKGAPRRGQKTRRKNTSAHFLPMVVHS
Sequence of Left-right determination factor 2 (Homo sapiens) (O00292 whole entry, looked up): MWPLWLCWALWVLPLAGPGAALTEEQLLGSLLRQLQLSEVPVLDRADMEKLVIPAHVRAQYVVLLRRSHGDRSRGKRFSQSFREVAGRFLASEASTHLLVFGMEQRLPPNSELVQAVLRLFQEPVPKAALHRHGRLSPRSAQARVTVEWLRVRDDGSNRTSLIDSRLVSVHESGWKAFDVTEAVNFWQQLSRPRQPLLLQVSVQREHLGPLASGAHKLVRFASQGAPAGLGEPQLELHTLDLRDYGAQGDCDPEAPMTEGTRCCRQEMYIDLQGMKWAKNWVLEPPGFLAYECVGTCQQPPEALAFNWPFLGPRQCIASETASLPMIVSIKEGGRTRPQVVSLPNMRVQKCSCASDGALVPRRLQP
Sequence of Follistatin-related protein 3 (Homo sapiens) (O95633 whole entry, looked up): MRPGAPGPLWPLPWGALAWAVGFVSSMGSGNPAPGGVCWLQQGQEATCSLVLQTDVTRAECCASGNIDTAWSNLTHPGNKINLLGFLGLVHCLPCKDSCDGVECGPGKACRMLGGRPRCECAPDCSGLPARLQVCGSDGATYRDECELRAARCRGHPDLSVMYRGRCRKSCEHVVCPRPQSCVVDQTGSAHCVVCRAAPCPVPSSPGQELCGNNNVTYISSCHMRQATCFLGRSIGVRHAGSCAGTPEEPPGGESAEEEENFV
Sequence of Alpha-bungarotoxin (Bungarus multicinctus) (P60615 whole entry, looked up): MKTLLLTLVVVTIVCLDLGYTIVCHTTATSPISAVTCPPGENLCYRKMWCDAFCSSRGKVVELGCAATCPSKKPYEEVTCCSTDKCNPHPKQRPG

`CC(C)CNC(=O)[C@@H]1c2ccccc2C(=O)N(C2CCCCC2)[C@H]1c1ccc(CO)cc1`: the composite z-score in test [1] is 1.65; in [2], 0.477; in test [3], 0.962; in [5], -0.0953; in [6], 0.185; in test [7] it was -0.602. Also, the composite z-score in [8] was -0.333; in test [9], -0.308; in test [10], 0.0986; in test [11], 0.0857; in test [13] it was -0.276; in test [14] it was 0.54. Further, the composite z-score was 1.09 in test [15]; -0.124 in test [16]; -0.153 in test [17]; 0.313 in [18]; 0.875 in [19]; -0.624 in test [20]. For the same molecule, the results for the z-score in test [4] and in test [12] were -1.25 (inactive) and -0.48, respectively.
With `[N-]=[N+]=NCc1ccccc1[C@H]1OC(c2ccc(OCCCO)cc2)=N[C@@]1(CCS(=O)(=O)c1ccccc1)C(=O)NCc1ccccc1`, the composite z-score amounted to 1.26 in [1]; 1.65 in test [2]; 0.743 in [3]; 1.06 in [5]; 1.29 in test [6]; 0.333 in [7]. Also, the composite z-score in test [8] is 0.819; in [9], -0.0778; in test [10] it was 0.447; in [11] it was 1.4; in test [13], 0.115; in test [14], 1.65. The composite z-score was 0.84 in [15]; 0.0253 in [16]; 0.14 in [17]; 0.543 in test [18]; 0.804 in test [19]; 2.15 in [20]. Moreover, the z-score is 0.118 (inactive) in test [4] and -2.04 in [12].
For the molecule `C[C@]1(C(=O)O)c2ccccc2C(=O)N(Cc2ccc(OC(F)(F)F)cc2)[C@H]1c1ccc(CO)cc1`, the composite z-score is 0.0634 in test [1]; 0.702 in test [2]; 1.01 in test [3]; 0.0104 in test [5]; -0.502 in test [6]; -0.409 in [7]. In addition, the composite z-score in test [8] is -0.0953; in [9], -0.656; in test [10] it was 0.496; in [11], -0.829; in test [13], -0.618; in test [14] it was 1.03. The composite z-score is 0.714 in [15]; -0.129 in [16]; 0.147 in test [17]; 0.265 in test [18]; 0.703 in [19]; 1.56 in test [20]. For the same molecule, the values for the z-score in test [4] and in test [12] were 0.524 (inactive) and -0.102, respectively.
`CCCCCCCCCCC(O)C1C=CC2C(=O)N(C)C(=O)C2N1Nc1cc(OC)c(OC)c(OC)c1` (stereo not given): the composite z-score in [1] is 1.05; in test [2], 0.571; in test [3], 0.858; in test [5], -0.471; in test [6], -1.29; in test [7], -0.637. The composite z-score in [8] was -1.29; in [9] it was -0.939; in [10], 1.18; in [11], -0.298; in test [13], -1.11; in test [14] it was 1.82. Further, the composite z-score in test [15] was 1.39; in test [16], -0.0529; in test [17], -0.0398; in test [18], 0.837; in [19], -0.232; in test [20], 0.229. The results for the z-score in test [4] and in test [12] were 0.271 (inactive) and -2.01, respectively.
Regarding `CC(C)CNC(=O)[C@@]1(C)c2ccccc2C(=O)N(Cc2cc(C(F)(F)F)cc(C(F)(F)F)c2)[C@H]1c1ccc(CO)cc1`, the composite z-score is 0.386 in test [1]; -0.147 in [2]; 0.587 in test [3]; -0.631 in [5]; -1.02 in [6]; -0.647 in test [7]. Also, the composite z-score was -0.522 in test [8]; -0.6 in test [9]; 0.32 in test [10]; 0.267 in [11]; -0.557 in test [13]; -0.438 in test [14]. The composite z-score in test [15] was 0.507; in test [16], -0.175; in test [17], -0.291; in test [18], -0.318; in [19], 0.0492; in test [20], -0.0153. Also, the z-score in test [4] is 0.0167 (inactive); in test [12], -0.447.
`O=C(O)[C@H]1C[C@H]2C(=O)N[C@@H](Cc3ccccc3)C(=O)N2[C@H]1c1cccc(OCCO)c1`: the composite z-score in test [1] was 0.348; in [2], 0.507; in test [3], 0.198; in test [5], 0.986; in [6] it was 0.874; in [7] it was 0.391. For the same molecule, the composite z-score in test [8] was 1.2; in [9], 1.17; in test [10] it was 0.206; in test [11], 0.0635; in [13] it was 0.978; in test [14] it was -0.309. Further, the composite z-score was -0.411 in test [15]; 0.0079 in test [16]; -0.214 in test [17]; 0.185 in [18]; 0.543 in [19]; 0.366 in test [20]. Also, the z-score in [4] is -0.129 (inactive); in test [12] it was 4.5.
